# Hits are enriched below; roughly 0.38% of the tested compounds scored in any of these assays.
# CBFb-RUNX1 inh: CBF-beta/RUNX1 interaction disruption. Q01196+Q13951. AlphaScreen CBFb-His/RUNX1-biotin binding, biochemical. Potency, µM (highest dose often 59.8 µM), inactives show top-dose activity, negative = inhibition, most hits filed as inhibitors. 230,000 tested, under 10 active. AID 1477; note: % of control where 0% means no effect
#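 Bead-based AlphaScreen assay; binding partners His-tagged CBF-beta and biotinylated RUNX1 at 30 nM each. Compound exposure 15 min after a 20-min protein preincubation; bead step 90 min; all steps at room temperature.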
# USP2a block: inhibitors of human ubiquitin-specific protease USP2a; 330,000 compounds, 0.01% hits; AID 463254; Potency, µM (series often up to 38.3 µM), without a hit: at the top dose activity change, negative = inhibition, hits mostly inhibitors; USP2 core, Ub-CHOP2 coupled fluorogenic reporter, 485/531; O75604;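 note: potency is the fitted concentration of half-maximal effect; plate controls were DMSO wells for no effect and full inhibition by NEM control for full effect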
#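 Deubiquitinase activity read as fluorescence (485/531 nm) after Ub-CHOP2 cleavage activates the enterokinase reporter on its substrate; USP2 core 10nM, Ub-CHOP2 and substrate 25nM each, 30min compound preincubation then 60min RT; data normalized to NEM, curves fitted.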
# TRb SRC2 PPI: disrupts binding of human TR beta to SRC2; P10828; TRbeta-SRC2 peptide binding, fluorescence polarization; receptor liganded with 1 µM T3; Potency, µM (top dose mostly 106 µM), without a hit: at the highest dose activity change, negative = inhibition, usual class: inhibitors; 280,000 compounds, 0.065% hits;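 note: potency is the fitted concentration of half-maximal effect; plate controls were bound peptide for no effect and peptide without receptor for full effect; nearly all actives have a fitted effect of over 50% in size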
#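 Read-out is fluorescence polarization (555 nm excitation, 632 nm emission) of a Texas Red SRC2 coactivator peptide; loss of signal reflects blocked binding to human TRb ligand-binding domain in the presence of 1 uM T3.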
# TexasRed fluor: Texas Red fluorescence interference in TRb-SRC2 counter-screen; TRb/SRC2 Texas Red total fluorescence interference; Potency, µM (highest dose often 106 µM), for inactives: top-dose fluorescence change, negative = quenching; 280,000 compounds, 0.29% hits; active = well fitted curve in either direction with a large enough effect; inconclusive = small, poorly fitted or top-dose-only effect; note: potency is the fitted concentration of half-maximal effect; % is set by controls: 0 for no effect and ±100 for the full control effect
#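 Human TRβ ligand-binding domain (0.6 uM) and Texas Red SRC2 peptide (20 nM) in Tris buffer with 1 uM T3 and 5% DMSO were incubated with pinned compound for 5 hr at ambient temperature. Total fluorescence was computed as S + 2P (555/632 nm).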
# Eya2 inh: Eya2 (human) phosphatase inhibition; Potency, µM (titrated, usually from 76.9 µM), for the others: top-dose activity, negative = inhibition, actives largely listed as inhibitors; recombinant Eya2, OMFP fluorescence dephosphorylation (OMFP is methylfluorescein phosphate); AID 488837; 330,000 compounds, 0.006% hits; note: potency is the fitted concentration of half-maximal effect; % is set by controls: 0 for no effect and ±100 for the full control effect
#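 Eya2 (0.2 uM) preincubated 10 min at ambient with compound, then OMFP substrate added at 50 uM; 10 min reaction in 50 mM HEPES pH 7.5, 50 mM NaCl, 5 uM MgCl2, 0.05% BSA, 1 mM DTT. Fluorescence read at Ex 485/Em 525 nm.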
# TSHR antag: blocks TSH signaling through the human TSH receptor. P16473. TSHR-expressing cells, TSH-stimulated cAMP HTRF, 2 h; hits give low values. activity change, negative = inhibition, % at 11.5 µM. 330,000 compounds, 0.2% hits;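 active = activity change below a set negative limit, meaning inhibition stronger than a set level, cut at about -70% in these data; inconclusive = activity change between two set negative limits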; note: % is set by controls: 0 for no effect and ±100 for the full control effect
# Target sequence (P16473 whole entry, looked up): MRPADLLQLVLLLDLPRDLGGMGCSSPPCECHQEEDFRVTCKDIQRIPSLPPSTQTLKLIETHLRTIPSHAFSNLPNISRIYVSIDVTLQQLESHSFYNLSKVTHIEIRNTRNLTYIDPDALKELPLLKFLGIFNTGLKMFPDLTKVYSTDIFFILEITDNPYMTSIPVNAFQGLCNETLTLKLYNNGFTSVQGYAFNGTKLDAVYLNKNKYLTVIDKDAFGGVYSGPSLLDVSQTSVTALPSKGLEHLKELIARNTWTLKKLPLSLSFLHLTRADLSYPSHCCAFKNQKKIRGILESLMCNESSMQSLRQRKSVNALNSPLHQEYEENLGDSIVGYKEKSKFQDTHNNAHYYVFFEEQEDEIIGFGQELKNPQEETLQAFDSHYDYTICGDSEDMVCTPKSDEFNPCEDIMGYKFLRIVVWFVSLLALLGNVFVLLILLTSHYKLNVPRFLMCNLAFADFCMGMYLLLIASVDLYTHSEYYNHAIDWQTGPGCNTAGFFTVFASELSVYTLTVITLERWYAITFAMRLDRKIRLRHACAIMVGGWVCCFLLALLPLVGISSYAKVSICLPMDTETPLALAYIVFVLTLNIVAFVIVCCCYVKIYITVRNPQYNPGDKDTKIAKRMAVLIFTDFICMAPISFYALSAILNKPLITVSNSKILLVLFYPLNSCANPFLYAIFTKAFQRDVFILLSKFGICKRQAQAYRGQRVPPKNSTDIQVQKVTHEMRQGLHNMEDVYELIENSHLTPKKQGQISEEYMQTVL
#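 TSHR-expressing cells, 200/well, pre-treated with compound, then stimulated with EC80 TSH (4nM final) for 2 hours at 37 deg C. cAMP measured by competitive HTRF: anti-cAMP cryptate antibody in lysis buffer plus cAMP-d2, read after 30 minutes at room temperature.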
# An asterisk follows results filed as active; ? = inconclusive; . = no result given; [ ] = dose if it differs, or a comment. Unless noted, calls come from the whole dose curve; as a rule, active = well fitted curve in the direction sought with a large enough effect; inconclusive = small, poorly fitted or top-dose-only effect, or another doubt; inactive = no such curve, though single readings can be large; an effect the other way counts as inactive or inconclusive.
SMILES,CBFb-RUNX1 inh,USP2a block,TRb SRC2 PPI,TexasRed fluor,Eya2 inh,TSHR antag
C(=N\Nc1nc2ccccc2[nH]1)/c1ccncc1,-1%,-1%,7%,-7%,-2%,-88*
CCOC(=O)c1cnc2c(C)cc(C)cc2c1Nc1ccc(S(=O)(=O)Nc2ncccn2)cc1,-2%,3%,-13%[53 µM],35µM*[quencher],1%,10
COc1cccc(N2CCN(C(=O)Cn3c(-c4cccs4)cc4ccccc43)CC2)c1,.,.,?,40µM*[quencher],.,.
O=C(NCc1ccccc1Cl)c1ccc2c(c1)ncn2-c1cccc(F)c1,.,.,-5%,-6%,.,.
COc1ccc(N2CCN(C(CNC(=O)C(=O)NCc3cccnc3)c3cccnc3)CC2)cc1 (stereo not given),.,.,-20%,56µM*[quencher],.,.
NC(N)=NS(=O)(=O)c1ccc(NC(=S)NC(=O)c2ccccc2)cc1,14%,1%,-4%,0%,-24%,4
COc1ccccc1-c1cc(C(=O)NCc2ccccc2)c2c(-c3ccc(C)cc3)[nH]nc2n1,.,.,-1%,-14%,.,.
CCOC(=O)c1cc(S(=O)(=O)Nc2ccccc2OCC)[nH]n1,.,.,5%,-13%,.,.
COc1ccc(NC(=O)Cn2c(=O)c3cc(Cl)ccc3n3nncc23)cc1,.,.,-23%[53 µM],0.35µM*[quencher],.,.
CC1(C)CC(OC(=O)CCCCCCCCC(=O)OC2CC(C)(C)NC(C)(C)C2)CC(C)(C)N1,.,.,-2%[201 µM],-1%[201 µM],.,.
CCCCCCCC/C=C\CCCCCCCC(=O)OC,.,.,7%[201 µM],0%[201 µM],.,.
CCCCOCCOCCO,.,.,-8%[201 µM],-2%[201 µM],.,.
CCN(C(=O)CSc1nnc(-c2cc3occc3n2C)n1-c1ccccc1C)c1ccccc1,.,.,-21%,79µM*[quencher],.,.
NS(=O)(=O)c1ccc(NCCCn2ccnc2)c([N+](=O)[O-])c1,.,1%,.,.,5%,-2
CCN(c1cccc(C)c1)S(=O)(=O)c1cn(CC(=O)OC)c2ccc([N+](=O)[O-])cc12,.,-10%,.,.,-1%,-130*
CC1CCN(Cc2c(C(=O)N/N=C/c3cc(Br)ccc3O)nnn2-c2nonc2N)CC1,.,2%,.,.,0%,-4
COc1ccc(CC(=O)Nc2cc(-c3nc4cccnc4s3)ccc2C)cc1,.,.,-7%,?,.,.
CCC1CN(C(=O)N2CCC(C(=O)NCCc3ccccc3Cl)CC2)c2cc(C)ccc2O1 (stereo not given),.,.,-7%,1%,.,.
CC1=CCC2C(=O)N(c3ccc(C(=O)Nc4ccccc4Cl)cc3)C(=O)C2C1 (stereo not given),.,-2%,.,.,-12%,-82*
CCCCOc1ccc(S(=O)(=O)NCc2csc(-c3ccc(OC)cc3)n2)cc1,.,.,-4%,-2%,.,.
CCOC(=O)C1=NN(c2ccc(Cl)cc2Cl)C(C)(C(=O)OCC)C1 (stereo not given),.,.,5%[201 µM],-2%[201 µM],.,.
CC(=O)[C@]1(O)Cc2c(O)c3c(c(O)c2[C@@H](O[C@H]2C[C@H](N)[C@H](O)[C@H](C)O2)C1)C(=O)c1ccccc1C3=O,1%,.,?,45µM*[fluorescent],?,-17
CN(C)c1ccc(NC(=S)c2ccc3ccccc3n2)cc1,.,-1%,.,.,1%,-91*
CCOc1ccc(C(=O)NCCn2cc(SCC(=O)Nc3ccccc3)c3ccccc32)cc1,.,.,3%,?,.,.
CC[C@H](C)[C@H](NC(=O)[C@H](CCC(=O)O)NC(=O)CNC(=O)[C@H](CCCCN)NC(=O)[C@H](CCC(=O)O)NC(=O)[C@H](CCSC)NC(=O)[C@H](CCSC)NC(=O)[C@H](CCSC)NC(=O)[C@H](CCC(=O)O)NC(=O)CNC(=O)[C@H](CO)NC(=O)[C@H](CO)NC(=O)[C@H](CO)NC(=O)[C@@H](N)CC(N)=O)C(=O)N[C@@H](CCCCN)C(=O)O,12%,.,9%,-2%,.,.
SMILES,CBFb-RUNX1 inh,USP2a block,TRb SRC2 PPI,TexasRed fluor,Eya2 inh,TSHR antag
Cc1cccc(-c2ccc3ncnc(NCc4cccc(F)c4)c3c2)c1,.,-4%,.,.,-20%,19
O=c1oc2ccccc2c(NC2CCCCC2)c1NS(=O)(=O)c1ccc(Br)cc1,.,-1%,.,.,-7%,17
Cc1ccc2c(c1)C1C=CCC1C(C(=O)O)N2 (stereo not given),.,2%,-9%,-27%,-6%,-7
COCCCn1c(=O)c2sccc2n(Cc2cccc(C)c2)c1=O,.,0%,.,.,3%,-131*
Cc1ccc(NC(=O)Cc2ccccc2Cl)cc1S(=O)(=O)N(C)C,-6%,3%,-24%[53 µM],0.1µM*[quencher],-20%,21
Nc1nc(SCC(=O)Nc2cc(Cl)c(Cl)cc2Cl)n[nH]1,.,1%,.,.,-20%,-74*
CN(Cc1ccco1)S(=O)(=O)c1csc(C(N)=O)c1,.,0%,.,.,12%,-139*
CCOC(=O)c1[nH]c(C)c(C(=O)NCc2ccc(Cl)cc2)c1C,6%,2%,-3%,-4%,-12%,-13
Cc1cc(C)c(S(=O)(=O)NCc2csc(-c3ccccc3)n2)c(C)c1,.,.,4%,-1%,.,.
COc1cccc(NC(=S)N2CCCN(Cc3ccc(F)cc3)C2)c1,-14%,1%,7%,3%,-12%,-104*
CCCCOCC(C)OCC(C)O (stereo not given),.,.,5%[201 µM],-4%[201 µM],.,.
COc1ccc2[nH]c3c(NCCC4=CCCCC4)ncnc3c2c1,-4%,-2%,10%,-5%,0%,-73*
CCc1ccc(OCC(=O)c2c(O)c3ccccc3oc2=O)cc1,22%,0%,8%,-3%,-16%,10
COC(=O)N/N=C/c1cc(N=Nc2ccccc2Cl)ccc1O,-14%,0%,?,40µM*[quencher],7%,-15
Cn1c(=O)c(C(=O)Nc2ncccc2O)c(O)c2ccccc21,3%,?,-7%,-4%,56µM*,9
O=C(Nc1cc2c(cc1C(=O)c1ccccc1Cl)OCCO2)c1ccccc1,.,.,?,0.089µM*[quencher],.,.
CCC(=O)Nc1cc2c(cc1C(=O)c1ccccc1)OCCO2,-2%,0%,?,28µM*[fluorescent],-1%,-10
COc1cccc(/C=N/N2C(=O)C3C4c5ccccc5C(c5ccccc54)C3C2=O)c1OC (stereo not given),3%,2%,-1%,3%,3%,-3
CC(=O)CC(=O)Nc1ccccc1C,.,.,-2%[201 µM],-5%[201 µM],.,.
Cc1cccc(NC(=O)CN2C(=O)CCc3ccccc32)c1C,.,.,-16%,11µM*[quencher],.,.
Cc1cc(C)c(Nc2cc(S(=O)(=O)O)c(N)c3c2C(=O)c2ccccc2C3=O)c(C)c1,.,-28%,45µM*,-24%,-9%,-27
Cc1cc(C)c(NC(=O)CSc2nc3nc(C)cc(C)n3n2)c(C)c1,.,.,-9%,20µM*[quencher],.,.
CCCC(=O)OCCNc1cc(Sc2nccn2C)c2nonc2c1[N+](=O)[O-],-13%,3%,3%,-3%,-4%,-93*
